A short description of assay [1]: rapamycin-like changes in RPL19A-GFP expression – cell-based, S. cerevisiae, multiplex flow cytometry, primary screen (AID 1862; in the data active = percent of DMSO control GFP below about 86%;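 note: lower values mimic rapamycin by blocking the RPL19A rise seen in DMSO cells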). Particulars: S. cerevisiae RPL19A-GFP strain, flow cytometry fluorescence, 3 h; at 10 µM; stronger effect = lower value. Background: A flow cytometer gives signals particle by particle.
Assay [2] can be described thus: TOR pathway GLN3 branch reporter MEP2-GFP changes – S. cerevisiae, multiplex flow cytometry, primary screen (AID 1867;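 active = GFP response, as percent of the DMSO control, above the screen-wide mean plus 3 SD, about 139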;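 note: median GFP channel fluorescence of barcode-gated MEP2-GFP cells measured by flow cytometry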). Particulars: S. cerevisiae MEP2-GFP strain, 3 h, at 10 µM, stronger effect = higher value, 100% means same as DMSO wells.
Assay [3] is described as follows: TOR pathway RTG branch CIT2 reporter changes – S. cerevisiae, GFP fusion, multiplex flow cytometry, primary screen (AID 1870;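 active = percent response above a set limit, the screen-wide mean plus 3 SD, cut at about 130% in these data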;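 note: barcoded CIT2-GFP strain pooled with four other GFP strains with rapamycin as positive control; median GFP fluorescence per well over plate mean of DMSO wells so 100% = DMSO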). Particulars: S. cerevisiae CIT2-GFP expression, 3 h, at 10 µM, stronger effect = higher value.
Assay [4] can be described thus: TOR pathway LAP4-GFP level changes – S. cerevisiae, multiplex flow cytometry, primary screen (AID 1873;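 active = GFP signal, as percent of the solvent control, above the screen mean plus 3 SD, about 149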). Particulars: S. cerevisiae LAP4-GFP expression, 3 h, at 10 µM, stronger effect = higher value.
Assay [5] can be described thus: yeast AGP1-GFP level changes, GLN3 branch – cell-based, multiplex flow cytometry, S. cerevisiae, primary screen (AID 1887;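 active = GFP signal above the screen-wide mean plus 3 SD, that is over about 124.5% of the solvent control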;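 note: AGP1-GFP fusion strain of S. cerevisiae within a five-strain barcoded multiplex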). The following applies: 3 h, at 10 µM, stronger effect = higher value.
A short description of assay [6]: reduced mouse 2C T cell binding to pMHC/ICAM-1 vesicles – MLPCN validation set, flow cytometry, LFA-1/ICAM-1 modulator project, pilot screen (AID 2523;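 active = response below a set limit, under 55% cells CD8-positive and vesicle-bound, and CD8 cells' 90th-percentile brightness under 279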;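 for vesicle binding response: mean PE anti-B7-1 fluorescence of CD8+ cells relative to row control; 100% = QL9-loaded vesicles with DMSO vehicle in the same plate row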). The following applies: 2C mouse CD8+ T cells, at 7 µM, stronger effect = lower value; double positive events: measured here: CD8+/vesicle+ event percentage.
Assay [7] concerns the target Integrin beta-1 (Homo sapiens) + Integrin alpha-4 (Homo sapiens) (UniProt P13612+P05556). Kind of assay: alpha4beta1 integrin LIBS antibody binding reduction – U937 cells, HUTS-21 mAb, flow cytometry, validation set, VLA-4 allosteric modulator project, pilot screen (AID 2674;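 active = inhibition above 50%, about 3 SD of the validation set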;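 note: antibody binding induced by the VLA-4 ligand LDV present at three times its Kd; 0% = LDV ligand with antibody and no compound and 100% = antibody without LDV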). The following applies: HUTS-21 LIBS mAb binding, at 6.7 µM, stronger effect = higher value, binding induced by LDV ligand.

Assay [8] is described as follows: calorie-restriction mimetic ROS inhibitors, yeast – validation compound set, pilot screen (AID 2706;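 active = superoxide response below 65% of plate, a cut near 3 SD across the whole screen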;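 note: yeast exposed to compound for one week at 30 degrees C before staining; 100% = mean of all compound wells on the same plate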). The following applies: S. cerevisiae aging, superoxide DHE fluorescence; at 10 µM; stronger effect = lower value.
Assay [9] deals with Beta-adrenergic receptor kinase 1 (Homo sapiens) (UniProt P25098). Kind of assay: GRK2 binders displacing RNA aptamer, biochemical, validation, human GRK2, bead flow cytometry (AID 488806;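 active = aptamer binding inhibition above 30%, about 3 SD of noise from non-fluorescent compounds; inactive = inhibition at or below 30%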). Particulars: bead-bound GRK2, FAM-aptamer displacement, at 10 µM, stronger effect = higher value.
Sequence of Beta-adrenergic receptor kinase 1 (Homo sapiens) (P25098 whole entry, looked up): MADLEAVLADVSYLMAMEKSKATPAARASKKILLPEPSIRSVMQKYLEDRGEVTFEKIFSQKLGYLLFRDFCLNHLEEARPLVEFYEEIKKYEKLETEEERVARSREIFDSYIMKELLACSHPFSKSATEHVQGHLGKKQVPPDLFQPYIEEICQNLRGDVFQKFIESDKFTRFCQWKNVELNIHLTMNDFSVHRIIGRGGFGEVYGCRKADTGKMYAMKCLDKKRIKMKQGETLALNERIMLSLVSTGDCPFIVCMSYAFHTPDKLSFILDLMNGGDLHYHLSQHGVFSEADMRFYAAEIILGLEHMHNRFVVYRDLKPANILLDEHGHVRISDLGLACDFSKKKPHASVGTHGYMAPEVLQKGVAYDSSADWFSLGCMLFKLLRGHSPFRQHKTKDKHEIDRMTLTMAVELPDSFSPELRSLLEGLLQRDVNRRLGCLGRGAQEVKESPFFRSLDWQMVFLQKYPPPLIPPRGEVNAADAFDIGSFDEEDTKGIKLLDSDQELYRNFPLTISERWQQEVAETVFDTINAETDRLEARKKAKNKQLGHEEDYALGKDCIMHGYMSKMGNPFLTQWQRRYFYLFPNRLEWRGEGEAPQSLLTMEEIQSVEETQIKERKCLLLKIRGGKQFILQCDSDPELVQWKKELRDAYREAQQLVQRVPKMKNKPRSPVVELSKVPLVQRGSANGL
For assay [10], the target named is Beta-2 adrenergic receptor (Homo sapiens) (UniProt P07550). In words: agonist-induced loss of surface beta2AR – cell-based, FAP fluorogen, flow cytometry, validation set, pilot screen (AID 504459;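 active = percent response above 42, roughly 3 SD of non-fluorescent test compounds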;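 note: agonist-driven loss of surface beta2AR via internalization measured by FAP dye flow cytometry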). Particulars: Am2.2-beta2AR cells, at 10 µM, stronger effect = higher value.
Sequence of Beta-2 adrenergic receptor (Homo sapiens) (P07550 whole entry, looked up): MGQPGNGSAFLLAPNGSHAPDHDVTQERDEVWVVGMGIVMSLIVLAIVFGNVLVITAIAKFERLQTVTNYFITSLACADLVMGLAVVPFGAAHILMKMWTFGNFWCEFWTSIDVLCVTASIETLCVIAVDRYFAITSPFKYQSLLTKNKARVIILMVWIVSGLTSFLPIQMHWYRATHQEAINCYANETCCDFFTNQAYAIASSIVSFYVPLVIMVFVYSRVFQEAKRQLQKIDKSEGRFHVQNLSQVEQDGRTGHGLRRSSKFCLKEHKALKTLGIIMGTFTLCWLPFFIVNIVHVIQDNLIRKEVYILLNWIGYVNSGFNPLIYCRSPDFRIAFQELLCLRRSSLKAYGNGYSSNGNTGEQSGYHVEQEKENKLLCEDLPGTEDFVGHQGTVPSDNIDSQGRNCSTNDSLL
Assay [11] addresses AP-2 complex subunit beta (Homo sapiens) (UniProt P63010). In words: beta-arrestin/AP2 interaction blockers – biochemical, validation set, GST-AP2 beads, flow cytometry, pilot screen (AID 504541;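 active = inhibition above 54%, about 3 SD of non-fluorescent compounds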;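 note: AP2 carries R879A mutation and is captured from E. coli lysate; bead-bound FITC arrestin peptide fluorescence measuring arrestin peptide binding to AP2; 0% = DMSO wells and 100% = excess unlabeled arrestin peptide control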). Particulars: FITC arrestin peptide, at 10 µM, stronger effect = higher value, AP2 beta2 appendage fragment, R879A mutant.
A short description of assay [12]: cytosolic pH regulators acting via V-ATPase – S. cerevisiae, pHLuorin, HTS validation (AID 504600; in the data active = response above about 15%;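 note: plate controls were DMSO for no effect and reference compound for full effect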). The following applies: V-ATPase proton transport, at 10 µM, stronger effect = higher value.
Assay [13] deals with anti-desmoglein-3 scFv antibody binding to human DSG3. In words: blockers of pathogenic pemphigus antibody–desmoglein-3 binding – biochemical, validation compound set, bead-based, flow cytometry, pilot screen (AID 588368).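 Note: signal is the median channel fluorescence of bead-bound GFP antibody.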 The following applies: Protein G beads, DSG3-Fc, scFv-GFP binding, at 10 µM, stronger effect = lower value.
A short description of assay [14]: Nile Red efflux blockade in pump-expressing yeast – validation compound set, multiplex, phenotypic, pilot screen (AID 588506;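 active = efflux inhibition above 0.42, the validation set average plus 4 SD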;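 note: Nile Red retained in cells so higher fluorescence means more efflux inhibition; 0 = negative control wells and 1 = enniatin B 25 µM full block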). The following applies: S. cerevisiae pump-expressing triplex, Nile Red efflux flow cytometry; at 10 µM; stronger effect = higher value; the pumps come from Candida albicans.
For assay [15], the target named is ATP-binding cassette sub-family B member 6 (Homo sapiens) (UniProt Q9NP58). In words: blockers of ABCB6-driven porphyrin uptake – K562-ABCB6 cells, flow cytometry, validation set, pilot screen (AID 588550;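 active = inhibition above the screen-wide mean plus 3 SD, about 51%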;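 note: 0% = DMSO wells and 100% = benzethonium chloride 70 µM positive control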). The following applies: K562-ABCB6 porphyrin accumulation, 1 h, at 10 µM, stronger effect = higher value.
Sequence of ATP-binding cassette sub-family B member 6 (Homo sapiens) (Q9NP58 whole entry, looked up): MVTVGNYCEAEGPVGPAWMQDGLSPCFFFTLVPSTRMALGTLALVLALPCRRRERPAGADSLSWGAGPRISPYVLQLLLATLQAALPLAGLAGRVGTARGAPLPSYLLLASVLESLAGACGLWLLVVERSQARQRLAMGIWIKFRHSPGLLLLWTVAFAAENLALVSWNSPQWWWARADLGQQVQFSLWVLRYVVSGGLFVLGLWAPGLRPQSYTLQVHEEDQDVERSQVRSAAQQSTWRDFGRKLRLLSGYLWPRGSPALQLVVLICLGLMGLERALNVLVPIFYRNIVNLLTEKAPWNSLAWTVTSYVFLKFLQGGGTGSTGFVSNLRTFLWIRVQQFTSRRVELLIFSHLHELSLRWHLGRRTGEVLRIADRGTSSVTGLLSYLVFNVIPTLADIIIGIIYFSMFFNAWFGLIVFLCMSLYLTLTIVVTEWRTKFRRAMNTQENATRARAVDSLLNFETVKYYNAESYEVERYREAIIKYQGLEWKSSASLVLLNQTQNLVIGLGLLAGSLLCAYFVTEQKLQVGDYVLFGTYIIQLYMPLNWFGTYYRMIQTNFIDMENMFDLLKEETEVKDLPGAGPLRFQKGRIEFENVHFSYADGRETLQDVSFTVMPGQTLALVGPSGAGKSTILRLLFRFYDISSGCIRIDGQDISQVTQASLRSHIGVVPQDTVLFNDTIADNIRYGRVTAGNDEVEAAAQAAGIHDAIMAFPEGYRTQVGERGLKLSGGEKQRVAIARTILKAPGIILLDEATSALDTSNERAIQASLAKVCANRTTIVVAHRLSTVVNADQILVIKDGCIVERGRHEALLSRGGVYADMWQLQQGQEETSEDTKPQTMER
Assay [16] is described as follows: AML differentiation inducers, ER-HoxA9 marrow cells – cell-based, GFP/MAC1 double positive, flow cytometry, validation set, primary screen (AID 588685;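 active = differentiation response of at least 50%, scaled between solvent and reference control, from cells with both markers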;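 note: compound exposure lasts four days before antibody staining and flow analysis; 0% = DMSO wells and 100% = 5 µM fulvestrant positive control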). The following applies: stronger effect = higher value, normalized: vehicle 0, fulvestrant 100.

Results filed as inconclusive are left out. Calls of active or inactive are those of the source.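 Rule for the calls, unless noted: active = binding below the plate cutoff, the plate median minus 3 SD, with a reading above zero; inconclusive = below the plate cutoff but reading exactly zero; inactive = the rest.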

Sequence of Integrin beta-1 (Homo sapiens) + Integrin alpha-4 (Homo sapiens) (P05556 whole entry, looked up): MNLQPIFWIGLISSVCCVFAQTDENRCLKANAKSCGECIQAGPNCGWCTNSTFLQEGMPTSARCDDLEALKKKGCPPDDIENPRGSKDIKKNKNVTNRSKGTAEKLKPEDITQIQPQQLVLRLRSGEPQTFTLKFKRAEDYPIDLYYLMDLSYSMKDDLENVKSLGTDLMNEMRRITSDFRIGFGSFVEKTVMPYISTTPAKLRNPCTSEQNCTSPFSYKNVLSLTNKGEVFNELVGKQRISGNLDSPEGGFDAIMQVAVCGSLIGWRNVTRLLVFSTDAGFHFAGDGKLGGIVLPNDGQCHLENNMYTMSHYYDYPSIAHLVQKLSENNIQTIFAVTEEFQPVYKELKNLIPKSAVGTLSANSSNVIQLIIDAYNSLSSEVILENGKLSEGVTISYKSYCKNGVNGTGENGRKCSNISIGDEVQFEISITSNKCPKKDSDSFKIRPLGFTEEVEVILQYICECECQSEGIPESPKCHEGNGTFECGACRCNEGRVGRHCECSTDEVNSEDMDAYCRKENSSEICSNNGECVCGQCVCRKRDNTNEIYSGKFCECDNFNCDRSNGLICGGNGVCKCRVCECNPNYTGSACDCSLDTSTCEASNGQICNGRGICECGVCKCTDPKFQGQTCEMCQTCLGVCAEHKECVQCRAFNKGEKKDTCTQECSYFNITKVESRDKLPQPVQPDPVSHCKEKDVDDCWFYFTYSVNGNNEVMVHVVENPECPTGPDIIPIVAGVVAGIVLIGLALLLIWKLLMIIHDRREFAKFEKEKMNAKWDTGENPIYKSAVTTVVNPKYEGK
Sequence of Integrin beta-1 (Homo sapiens) + Integrin alpha-4 (Homo sapiens) (P13612 whole entry, looked up): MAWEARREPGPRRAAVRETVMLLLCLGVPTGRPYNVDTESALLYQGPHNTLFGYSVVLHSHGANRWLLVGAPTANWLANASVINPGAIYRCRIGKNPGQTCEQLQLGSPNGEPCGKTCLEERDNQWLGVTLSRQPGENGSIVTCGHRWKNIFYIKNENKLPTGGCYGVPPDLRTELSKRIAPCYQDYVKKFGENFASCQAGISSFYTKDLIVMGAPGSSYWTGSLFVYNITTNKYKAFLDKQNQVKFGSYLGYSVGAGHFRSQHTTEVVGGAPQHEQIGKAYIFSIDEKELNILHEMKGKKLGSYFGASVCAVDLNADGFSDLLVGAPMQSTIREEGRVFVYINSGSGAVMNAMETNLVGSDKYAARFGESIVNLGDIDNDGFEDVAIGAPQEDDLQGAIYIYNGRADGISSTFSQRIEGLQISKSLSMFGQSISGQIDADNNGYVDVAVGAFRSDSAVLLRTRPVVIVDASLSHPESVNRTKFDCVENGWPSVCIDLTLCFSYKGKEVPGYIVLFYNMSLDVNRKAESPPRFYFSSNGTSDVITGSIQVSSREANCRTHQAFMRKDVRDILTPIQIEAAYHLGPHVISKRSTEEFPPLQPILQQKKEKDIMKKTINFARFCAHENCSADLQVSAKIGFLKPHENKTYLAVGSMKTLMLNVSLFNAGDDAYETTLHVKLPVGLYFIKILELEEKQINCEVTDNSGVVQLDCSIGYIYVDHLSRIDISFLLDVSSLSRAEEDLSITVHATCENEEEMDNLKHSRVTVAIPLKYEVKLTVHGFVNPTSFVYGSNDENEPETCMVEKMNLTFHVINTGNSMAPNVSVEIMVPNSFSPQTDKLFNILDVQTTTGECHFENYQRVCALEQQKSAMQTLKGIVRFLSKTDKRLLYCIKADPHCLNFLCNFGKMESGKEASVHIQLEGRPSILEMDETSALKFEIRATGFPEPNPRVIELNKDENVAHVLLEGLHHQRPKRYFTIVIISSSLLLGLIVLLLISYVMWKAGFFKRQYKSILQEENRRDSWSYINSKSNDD
Sequence of AP-2 complex subunit beta (Homo sapiens) (P63010 whole entry, looked up, the tested form may be a part, one chain of several): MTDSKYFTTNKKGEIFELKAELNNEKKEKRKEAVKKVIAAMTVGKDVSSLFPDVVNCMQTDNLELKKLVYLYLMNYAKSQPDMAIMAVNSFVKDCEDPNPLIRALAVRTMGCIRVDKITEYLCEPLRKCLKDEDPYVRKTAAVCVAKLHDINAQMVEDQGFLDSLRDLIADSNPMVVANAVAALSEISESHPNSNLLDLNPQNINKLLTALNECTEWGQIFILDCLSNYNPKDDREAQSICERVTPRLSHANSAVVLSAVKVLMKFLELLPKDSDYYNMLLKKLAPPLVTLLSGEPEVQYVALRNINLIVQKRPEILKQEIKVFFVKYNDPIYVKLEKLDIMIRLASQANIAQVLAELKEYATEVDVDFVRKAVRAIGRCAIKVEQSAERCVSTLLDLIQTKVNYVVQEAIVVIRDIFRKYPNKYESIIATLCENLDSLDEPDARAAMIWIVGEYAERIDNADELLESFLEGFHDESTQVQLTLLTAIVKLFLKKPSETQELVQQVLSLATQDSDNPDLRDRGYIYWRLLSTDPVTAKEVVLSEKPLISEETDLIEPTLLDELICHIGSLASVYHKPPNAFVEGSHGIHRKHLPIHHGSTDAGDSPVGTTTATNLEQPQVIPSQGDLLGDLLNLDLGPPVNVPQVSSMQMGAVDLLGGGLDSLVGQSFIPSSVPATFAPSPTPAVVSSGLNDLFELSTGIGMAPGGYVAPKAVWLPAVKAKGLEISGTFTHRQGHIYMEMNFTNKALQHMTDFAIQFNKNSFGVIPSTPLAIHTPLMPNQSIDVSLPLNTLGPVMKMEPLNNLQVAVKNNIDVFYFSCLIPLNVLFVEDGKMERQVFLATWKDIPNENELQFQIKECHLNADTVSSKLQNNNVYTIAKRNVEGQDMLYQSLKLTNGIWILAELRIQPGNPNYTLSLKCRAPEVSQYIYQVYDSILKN

Turning to `OCCC1CN(Cc2ccccc2-c2ccco2)CCN1C1CCCC1` (stereo not given), the percent of DMSO control GFP in [1] is 99% (inactive). In addition, the GFP response vs DMSO in assay [2] was 97.6% (inactive); in [4], 110% (inactive). Besides, in assay [3], the percent response of DMSO control is 93.1% (inactive). In addition, the GFP response, % of DMSO in assay [5] is 110% (inactive). Further, the double positive events in assay [6] was found to be 59%. Further, the vesicle binding response in assay [6] was 123% (inactive). The inhibition in [7] was 12.5% (inactive); in [11], -16.3% (inactive); in [15], 1% (inactive). In addition, the superoxide response (% of plate) in assay [8] was 95% (inactive). For the same compound, in assay [9], the aptamer binding inhibition was 0% (inactive). Further, the figures for the response in assay [10] and in assay [12] were -21.4% (inactive) and 4.26% (inactive), respectively. For the same compound, the binding (% of control) in assay [13] is 101% (inactive). For the same compound, the efflux inhibition (fraction of control) in [14] was 0.04 (inactive). For the same compound, the differentiation response in [16] was -3.02% (inactive).

`COc1cccc2c1OCC1COc3c(c(=O)n(C)c(=O)n3C)C21` (stereo not given): the percent of DMSO control GFP in [1] is 101% (inactive). For the same compound, the GFP response vs DMSO is 108% (inactive) in assay [2] and 130% (inactive) in [4]. In addition, the percent response of DMSO control in assay [3] was 99.6% (inactive). The GFP response, % of DMSO in [5] was 102% (inactive). In assay [6], this compound gave a double positive events of 64.4%. For the same compound, the vesicle binding response in assay [6] is 201% (inactive). In addition, the inhibition in assay [7] is 14.6% (inactive); in [11], 59.9% (active); in assay [15], 2% (inactive). For the same compound, in assay [8], the superoxide response (% of plate) was 95% (inactive). In addition, in [9], the aptamer binding inhibition was -1% (inactive). Besides, the response in assay [10] is -9.55% (inactive); in [12], -4.7% (inactive). For the same compound, the binding (% of control) in [13] was 101% (inactive). Besides, the efflux inhibition (fraction of control) in [14] is 0.08 (inactive). Moreover, the differentiation response in [16] was 13.6% (inactive).

Turning to `CCCCCCCCCC(=O)OCC(O)CO` (stereo not given), in assay [1], the percent of DMSO control GFP was 105% (inactive). The GFP response vs DMSO in [2] is 105% (inactive); in [4], 103% (inactive). Besides, the percent response of DMSO control in assay [3] was 102% (inactive). Also, the GFP response, % of DMSO in [5] was 93.4% (inactive). The compound also came in with a double positive events in assay [6] of 65.4%. In assay [6], the vesicle binding response is 163% (inactive). Moreover, the figures for the inhibition in [7], in assay [11] and in assay [15] were -10.8% (inactive), 59.4% (active) and 5% (inactive), respectively. The superoxide response (% of plate) in assay [8] was 116% (inactive). Also, the aptamer binding inhibition in [9] was 4% (inactive). Also, the values for the response in assay [10] and in assay [12] were -2% (inactive) and -4.17% (inactive), respectively. Further, the binding (% of control) in assay [13] is 96.3% (inactive). In addition, the efflux inhibition (fraction of control) in [14] is 0.18 (inactive). Moreover, in assay [16], the differentiation response was 9.04% (inactive).

Take `O=C(NC(=S)Nc1nc(-c2ccccc2)cs1)c1ccco1`: the percent of DMSO control GFP in [1] was 90.9% (inactive). Besides, the GFP response vs DMSO in assay [2] was 132% (inactive); in assay [4] it was 85.3% (inactive). Moreover, the percent response of DMSO control in assay [3] is 102% (inactive). Besides, the GFP response, % of DMSO in assay [5] was 87.3% (inactive). The double positive events in assay [6] stood at 55.7%. In [6], the vesicle binding response is 164% (inactive). Further, the values for the inhibition in [7], in assay [11] and in [15] were 1.61% (inactive), 16.9% (inactive) and 7% (inactive), respectively. The superoxide response (% of plate) in [8] is 110% (inactive). The aptamer binding inhibition in assay [9] is 3% (inactive). Also, the figures for the response in [10] and in [12] were -23.9% (inactive) and -1.38% (inactive), respectively. The binding (% of control) in assay [13] is 102% (inactive). Further, the efflux inhibition (fraction of control) in assay [14] was 0.12 (inactive). For the same compound, the differentiation response in assay [16] is 5.73% (inactive).

On to `Cc1ccc(C(=O)COC(=O)c2cccc(N3C(=O)c4c(C)nc5ccccc5c4C3=O)c2)cc1C`, for which, in assay [1], the percent of DMSO control GFP is 99.5% (inactive). Also, the values for the GFP response vs DMSO in [2] and in assay [4] were 102% (inactive) and 110% (inactive), respectively. In addition, the percent response of DMSO control in assay [3] was 97% (inactive). For the same compound, the GFP response, % of DMSO in [5] is 113% (inactive). For the same compound, the double positive events in assay [6] amounted to 61.9%. In addition, the vesicle binding response in assay [6] is 170% (inactive). The inhibition in assay [7] is -8.78% (inactive); in [11] it was -6.3% (inactive); in [15], 2% (inactive). Moreover, the superoxide response (% of plate) in [8] was 107% (inactive). In [9], the aptamer binding inhibition was 1% (inactive). In addition, the response in assay [10] is -22.6% (inactive); in assay [12], -3.74% (inactive). In addition, in assay [13], the binding (% of control) is 98.8% (inactive). For the same compound, the efflux inhibition (fraction of control) in [14] was 0.25 (inactive). For the same compound, the differentiation response in assay [16] was -13.9% (inactive).

The inhibition is the relative decrease from the control value, in per cent.

For the origin of these results see PubChem BioAssay.
